Inconclusive results are not listed. Calls of active or inactive are those of the source. The call rests on the fitted dose curve; in most records, active means well fitted curve in the direction sought with a large enough effect; inconclusive means small, poorly fitted or top-dose-only effect, or another doubt; inactive means no such curve, though single readings can be large; an effect the other way counts as inactive or inconclusive.
What was measured:
[1] = Cellular Toxicity (caspase-3) Mesangial (AID 660); settings: mesangial cells, normalized: DMSO 0%, 100 µM tamoxifen 100%; at 91.7 µM (top of the series);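 further: combined caspase 3 and 7 activity read by Caspase-Glo luminescence; cells exposed to compound for 16 h before the caspase read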
In short: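 Caspase 3/7 activation measured by Caspase-Glo 3/7 luminescence (20 min, room temperature) following 16 h exposure of mesangial cells (1000/well); AC50 from Hill-equation fit, normalized to DMSO and 100 uM tamoxifen.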

[2] = Cellular Toxicity (caspase-3) SK-N-SH (AID 661);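 further: 0% = DMSO basal and 100% = 10 µM staurosporine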
In short: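 Caspase 3/7 activation was read by luminogenic substrate cleavage after 16 hour treatment of SK-N-SH cells. Signal was scaled between DMSO and 10 uM staurosporine, and concentration-response data were fitted with the Hill equation for AC50.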

[3] = Cellular Toxicity (caspase-3) H-4-II-E (AID 663); settings: H-4-II-E rat hepatoma, scaled: DMSO 0%, 100 µM tamoxifen 100%; at 92.2 µM (top of the series);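 further: cells exposed to compound for 16 hr before readout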
In short: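 Caspase 3/7 activation measured in H-4-II-E cells in complete culture medium after 16 hr treatment at 37 °C, using luciferase-coupled substrate readout; AC50 values come from Hill-equation fits of normalized concentration-response data.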

[4] = Cellular Toxicity (caspase-3) N2a (AID 665);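 further: compound exposure lasted 16 h at 37 °C before readout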
In short: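 Caspase-3/7 activation measured as luminescence from Caspase-Glo reagent (1 h, room temperature) after 16 h compound exposure of mouse N2a cells. AC50 values from Hill-equation concentration-response, scaled between DMSO and 10 uM staurosporine.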

[5] = Cellular Toxicity (caspase-3) NIH 3T3 (AID 666);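 further: caspase signal read after 16 h compound exposure; 0% = DMSO basal and 100% = 100 µM tamoxifen stimulation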
In short: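 Caspase-Glo 3/7 luminescence reported caspase activation in 1000 NIH 3T3 cells/well after 16 h compound exposure at 37 C. DMSO set basal and 100 uM tamoxifen set 100% stimulation; concentration-response modeled with the Hill equation for AC50.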

[6] = Cellular Toxicity (caspase-3) Renal Proximal Tubule (AID 667); settings: Potency: caspase-3 activation;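 further: cells exposed to compound for 16 hours at 37 °C before detection; 0% = DMSO basal and 100% = 10 µM staurosporine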
In short: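 In qHTS format, rat primary proximal tubule cells seeded at 1000 per well are exposed to compounds for 16 hours at 37 °C. An increase in Caspase-Glo 3/7 luminescence indicates caspase activation.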

[7] = target: Cytochrome P450 3A4 (Homo sapiens) (UniProt P08684); assay: qHTS Assay for Inhibitors and Substrates of Cytochrome P450 3A4 (AID 884); further: on the % scale 0 is the no-effect control and ±100 the full control effect; nearly all actives have a fitted effect of over 50% in size
In short: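 Luminescent readout of luciferin produced by CYP3A4 (20 nM) dealkylation of Luciferin-PPXE, 25 uM (its KM). NADPH-driven reaction ran 60 min at RT after 10 min compound preincubation; data scaled to 57 uM ketoconazole as 100% inhibition.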

[8] = Cell Viability - LYMP2-001 (AID 921);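 further: cells exposed to compound for 24 h at 37 °C; nearly all actives have a fitted effect of over 70% in size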; further: potency means the concentration at half of the fitted maximal effect
In short: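 qHTS, 1536-well; lymphoblastoid cells, 24 hr compound, 37 C; ATP by CellTiter-Glo, 30 min RT; luminescence; Hill-fit AC50.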

[9] = target: Cytochrome P450 3A4 (Homo sapiens) (UniProt P08684); assay: qHTS Assay for Activators of Cytochrome P450 3A4 (AID 885); further: nearly all actives have a fitted effect of over 65% in size
In short: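 Human CYP3A4 dealkylates Luciferin-PPXE to luciferin, which luciferase detection converts to light. Substrate was at its KM (25uM), buffer 200mM KPO4, reaction 60 min at RT.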

[10] = Cellular Toxicity (caspase-3) Hek293 (AID 664); settings: HEK293 caspase-3 activation, DMSO = 0%, 100 µM tamoxifen = 100%; at 92.2 µM (top of the series);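 further: cells exposed to compound for 16 h at 37 °C before readout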
In short: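 Concentration-response qHTS: caspase 3/7 activation measured by luminescent aminoluciferin substrate cleavage after 16 h compound exposure of Hek 293 cells. AC50 from Hill equation, with DMSO as basal and 100 uM tamoxifen as 100%.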

Chain of Cytochrome P450 3A4 (Homo sapiens) (P08684 whole entry, looked up): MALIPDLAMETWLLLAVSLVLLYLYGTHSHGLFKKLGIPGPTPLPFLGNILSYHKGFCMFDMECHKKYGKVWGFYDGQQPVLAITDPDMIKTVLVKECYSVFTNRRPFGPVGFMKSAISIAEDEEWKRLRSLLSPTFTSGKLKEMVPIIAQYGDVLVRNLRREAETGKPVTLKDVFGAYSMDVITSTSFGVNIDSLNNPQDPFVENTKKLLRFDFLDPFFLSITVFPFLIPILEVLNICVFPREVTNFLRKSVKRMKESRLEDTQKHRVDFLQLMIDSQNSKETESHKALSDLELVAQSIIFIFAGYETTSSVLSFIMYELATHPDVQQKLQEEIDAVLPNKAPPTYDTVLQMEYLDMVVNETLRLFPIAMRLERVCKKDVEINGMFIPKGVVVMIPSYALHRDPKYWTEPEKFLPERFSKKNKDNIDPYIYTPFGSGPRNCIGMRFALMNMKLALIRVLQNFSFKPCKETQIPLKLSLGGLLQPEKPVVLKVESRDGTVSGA

N#CCc1ccccc1[N+](=O)[O-]
inactive: caspase-3 activation [1] -0.803% | outcome [2] | caspase-3 activation [3] 1.83% | outcome [4] | outcome [5] | Potency [6] | Potency [7] | Potency [8]

OC(CCl)CCl
inactive: caspase-3 activation [1] 2.07% | outcome [2] | caspase-3 activation [3] 1.01% | outcome [4] | outcome [5] | Potency [6] | Potency [8]

CC(C)=C1CCC(C)CC1=O (configuration not stated)
inactive: caspase-3 activation [1] 0.404% | outcome [2] | caspase-3 activation [3] -0.0437% | outcome [4] | outcome [5] | Potency [8]

C=C(C)OC(C)=O
inactive: caspase-3 activation [1] -0.109% | outcome [2] | caspase-3 activation [3] 2.67% | outcome [4] | outcome [5] | Potency [6] | Potency [7] | Potency [8]

CC/C(C)=N/O
inactive: caspase-3 activation [1] 0.891% | outcome [2] | caspase-3 activation [3] -0.877% | outcome [4] | outcome [5] | Potency [6] | Potency [8]

CCOC(=O)C(C)C(C)=O (configuration not stated)
inactive: caspase-3 activation [1] 1.11% | outcome [2] | caspase-3 activation [3] 0.941% | outcome [4] | outcome [5] | Potency [6] | Potency [7] | Potency [8]

Cc1cccc(C(=O)O)c1[N+](=O)[O-]
inactive: caspase-3 activation [1] 0.577% | outcome [2] | caspase-3 activation [3] 0.904% | outcome [4] | outcome [5] | Potency [6] | Potency [7] | Potency [8]

Nc1cc(Cl)c(N)c(Cl)c1
inactive: caspase-3 activation [1] -0.0656% | outcome [2] | caspase-3 activation [3] 1.21% | outcome [4] | outcome [5] | Potency [6] | outcome [9] | Potency [8]

Nc1ccc(F)cc1F
inactive: caspase-3 activation [1] -0.571% | outcome [2] | caspase-3 activation [3] -0.359% | outcome [4] | Potency [6] | Potency [7] | Potency [8]

CCC(O)C(C)(C)C (configuration not stated)
inactive: caspase-3 activation [1] 0.94% | outcome [2] | caspase-3 activation [3] -0.43% | outcome [4] | outcome [5] | Potency [6] | Potency [7] | Potency [8]

O=Cc1ccc(C(=O)O)cc1
inactive: caspase-3 activation [1] 0.146% | outcome [2] | caspase-3 activation [3] -0.315% | outcome [4] | outcome [5] | Potency [6] | Potency [7] | Potency [8]

NC(=O)c1cccc([N+](=O)[O-])c1
inactive: caspase-3 activation [1] 0.906% | outcome [2] | caspase-3 activation [3] -1.74% | outcome [4] | Potency [6] | Potency [8]

C=CC(=O)NC(C)C
inactive: caspase-3 activation [1] 1.12% | outcome [2] | caspase-3 activation [3] 0.575% | outcome [4] | outcome [5] | Potency [6] | Potency [7] | Potency [8]

CCCCCCC(=O)O
inactive: caspase-3 activation [1] -0.964% | outcome [2] | caspase-3 activation [3] 0.492% | outcome [4] | Potency [6] | Potency [7] | Potency [8]

O=C(Cl)c1c(Cl)cccc1Cl
inactive: caspase-3 activation [1] -0.17% | outcome [2] | caspase-3 activation [3] 0.0127% | outcome [4] | outcome [5] | Potency [6] | Potency [8]

CNC(=O)c1ccccc1
inactive: caspase-3 activation [1] 0.192% | outcome [2] | caspase-3 activation [3] -1.03% | outcome [4] | outcome [5] | Potency [6] | Potency [8]

CCN(CC)c1cccc(O)c1
inactive: caspase-3 activation [1] -0.898% | outcome [2] | caspase-3 activation [3] 2.1% | outcome [4] | outcome [5] | outcome [9] | Potency [8]

CC(C)=CCl
inactive: caspase-3 activation [1] 0.522% | outcome [2] | caspase-3 activation [3] -0.24% | outcome [4] | outcome [5] | Potency [6] | Potency [8]

CC(C)(c1cc(Br)c(OCC(Br)CBr)c(Br)c1)c1cc(Br)c(OCC(Br)CBr)c(Br)c1 (configuration not stated)
inactive: caspase-3 activation [1] 0.758% | outcome [2] | caspase-3 activation [3] 1.29% | outcome [4] | outcome [5] | Potency [6] | Potency [7] | Potency [8]

Cc1nc2ccc(Cl)cc2[nH]1
inactive: caspase-3 activation [1] -0.773% | outcome [2] | caspase-3 activation [3] 0.101% | outcome [4] | outcome [5] | Potency [6] | Potency [7] | Potency [8]

Cc1cccc([N+](=O)[O-])c1C(=O)O
inactive: caspase-3 activation [1] -0.481% | outcome [2] | caspase-3 activation [3] 1.44% | outcome [4] | outcome [5] | Potency [6] | Potency [8]

CC(=O)CC(C)C
inactive: caspase-3 activation [1] 0.196% | outcome [2] | caspase-3 activation [3] 1.31% | outcome [4] | outcome [5] | Potency [6] | Potency [7] | Potency [8]

CN(C)CCCNCCCN
inactive: caspase-3 activation [1] -0.219% | caspase-3 activation [3] -0.0657% | caspase-3 activation [10] 0.619% | outcome [4] | outcome [5] | Potency [6] | Potency [7]

CCCCC/C=C/C=C/C=O
active: caspase-3 activation [10] 163% | Potency [8] 50.1 µM
inactive: caspase-3 activation [1] 0.621% | outcome [2] | outcome [4] | outcome [5] | Potency [6] | Potency [7]

Cc1cc([N+](=O)[O-])ccc1N
inactive: caspase-3 activation [1] 0.789% | outcome [2] | caspase-3 activation [3] -0.2% | outcome [4] | outcome [5] | Potency [6] | Potency [8]

CC(N)CN (configuration not stated)
inactive: caspase-3 activation [1] 2.7% | outcome [2] | caspase-3 activation [3] 0.364% | outcome [4] | outcome [5] | Potency [6] | Potency [7] | Potency [8]

CCC1CO1 (configuration not stated)
inactive: caspase-3 activation [1] 0.872% | outcome [2] | caspase-3 activation [3] 2.93% | outcome [4] | outcome [5] | Potency [6] | Potency [7] | Potency [8]

O=C(O)c1ccccc1C(=O)O
inactive: caspase-3 activation [1] 1.74% | outcome [2] | caspase-3 activation [3] -0.105% | outcome [4] | outcome [5] | Potency [7] | Potency [8]

CC=O
inactive: caspase-3 activation [1] 1.5% | outcome [2] | caspase-3 activation [3] 1.97% | outcome [4] | outcome [5] | Potency [6] | Potency [7] | Potency [8]

C1CCC2OC2C1 (configuration not stated)
inactive: caspase-3 activation [1] -0.0644% | outcome [2] | caspase-3 activation [3] -0.699% | outcome [4] | Potency [6] | Potency [7] | Potency [8]

Nc1cccc(N)c1
inactive: caspase-3 activation [1] 0.868% | outcome [2] | caspase-3 activation [3] 0.606% | outcome [4] | outcome [5] | outcome [9] | Potency [8]

COCCOC(=O)c1ccccc1C(=O)OCCOC
inactive: caspase-3 activation [1] 1.04% | outcome [2] | caspase-3 activation [3] 0.176% | outcome [4] | outcome [5] | Potency [6] | Potency [7] | Potency [8]

O=[N+]([O-])c1ccc(Cl)cc1Cl
inactive: caspase-3 activation [1] 0.652% | outcome [2] | caspase-3 activation [3] 1.21% | outcome [4] | outcome [5] | Potency [6] | Potency [7] | Potency [8]

O=C(O)c1ccc(Cl)cc1Cl
inactive: caspase-3 activation [1] -1.03% | outcome [2] | caspase-3 activation [3] 0.226% | outcome [4] | outcome [5] | Potency [6] | Potency [7] | Potency [8]

Cc1cccc2sc(N)nc12
inactive: caspase-3 activation [1] -0.691% | outcome [2] | caspase-3 activation [3] -0.522% | outcome [4] | outcome [5] | Potency [6] | Potency [7] | Potency [8]

COC(=O)c1ccccc1
inactive: caspase-3 activation [1] 0.596% | caspase-3 activation [3] 3.83% | caspase-3 activation [10] -1.66% | outcome [4] | outcome [5] | Potency [6] | Potency [7] | Potency [8]

NC(=O)c1ccccc1[N+](=O)[O-]
inactive: caspase-3 activation [1] -0.625% | caspase-3 activation [3] 0.0974% | caspase-3 activation [10] 0.369% | outcome [4] | Potency [6] | Potency [7] | Potency [8]
